# Source: PubChem BioAssay (National Center for Advancing Translational Sciences (NCATS))
# Hits are enriched below; roughly 11% of the tested compounds scored in any of these assays.
# 3T3 cytotox: kills NIH 3T3 cells. NIH 3T3 viability, CellTiter-Glo ATP luminescence, 48-72 h. 94,000 compounds, 4.3% hits. AID 1345082. Potency, µM (doses to about 96.7 µM), usual class: inhibitors; also: nearly all actives have a fitted effect of over 55% in size
#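 Cytotoxicity was measured by CellTiter-Glo ATP luminescence after 48 or 72 h compound exposure at 37 °C. Mouse NIH 3T3 fibroblasts were seeded at 400 cells/well and dosed by 23 nL pin transfer.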
# hNpr1 antagonist: antagonists of human natriuretic peptide receptor Npr1. Potency, µM (highest dose often 46.3 µM), hits mostly inhibitors. 76,000 compounds, 1.6% hits. HEK293 hNpr1 GloSensor cGMP, ANP-stimulated luminescence; calls by dose curve; also: nearly all actives have a fitted effect of over 60% in size
#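 HEK293 cells stably expressing human Npr1 and cGMP GloSensor pGS-40F, loaded 2 h with 2% GloSensor reagent, given compound 30 min at room temperature. Luminescence read before and 20 min after 0.1 nM hNppA.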
# FLuc inh-1: inhibitors of firefly (Photinus pyralis) luciferase; P08659; purified P. pyralis luciferase, luminescence, biochemical; Potency, µM (top dose mostly 115 µM), most hits filed as inhibitors; 76,000 compounds, 2.5% hits; also: nearly all actives have a fitted effect of over 65% in size
# Target sequence (P08659 whole entry, looked up): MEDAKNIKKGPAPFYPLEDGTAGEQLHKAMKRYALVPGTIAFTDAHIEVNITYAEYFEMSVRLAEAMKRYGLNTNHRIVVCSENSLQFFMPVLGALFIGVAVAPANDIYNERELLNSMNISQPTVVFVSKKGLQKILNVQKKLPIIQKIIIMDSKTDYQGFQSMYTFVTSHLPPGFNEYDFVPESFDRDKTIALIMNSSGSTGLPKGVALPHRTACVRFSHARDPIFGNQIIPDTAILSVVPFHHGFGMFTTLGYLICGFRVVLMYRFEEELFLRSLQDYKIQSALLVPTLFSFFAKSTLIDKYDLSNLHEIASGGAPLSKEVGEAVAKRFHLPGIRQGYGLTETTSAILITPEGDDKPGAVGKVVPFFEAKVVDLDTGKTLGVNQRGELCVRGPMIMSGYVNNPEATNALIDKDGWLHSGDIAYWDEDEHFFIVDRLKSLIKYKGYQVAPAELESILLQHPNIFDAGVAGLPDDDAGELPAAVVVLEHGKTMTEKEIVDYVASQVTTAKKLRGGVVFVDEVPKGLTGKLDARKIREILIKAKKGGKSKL
#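 Inhibitors were tested against purified firefly luciferase in a biochemical, low-substrate format (both substrates at 10uM) and luminescence measured with a CCD imager.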
# HEK293 tox: HEK 293 cell cytotoxicity; HEK 293 viability, ATP luminescence (CellTiter-Glo), 48-72 h; Potency, µM (doses to about 115 µM), actives largely listed as inhibitors; 94,000 compounds, 6.6% hits; AID 1345083; also: nearly all actives have a fitted effect of over 60% in size
#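 ATP-coupled CellTiter-Glo luminescence served as viability read-out, recorded 10 min after reagent addition at room temperature. HEK 293 cells, 250 cells/well, had been incubated with pintool-transferred compound for 48 or 72 hr at 37 degree Celsius.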
# FLuc SDR no ATP: firefly luciferase binding stabilization, ATP absent | AID 1963318 | Purified FLuc-C-HiBiT, Nano-Glo HiBiT luminescence, no ATP | shares compounds with FLuc inh-1 | Potency, µM (highest dose often 32.7 µM), usual class: activators | 1,300 compounds, 7.8% hits; also: nearly all actives have a fitted effect of over 55% in size
# FLuc SDR ATP: binders stabilizing firefly luciferase, plus ATP; shares compounds with FLuc inh-1; purified FLuc-C-HiBiT + ATP, HiBiT complementation luminescence; 1,300 compounds, 8.7% hits; Potency, µM (top dose mostly 32.7 µM), actives largely listed as activators;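 also: signal reports ligand binding via conformational change of the enzyme rather than luciferase catalysis; nearly all actives have a fitted effect of over 55% in size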
# FLuc inh-2: inhibitors of firefly luciferase enzymatic activity; shares compounds with FLuc inh-1; purified FLuc-C-HiBiT enzyme, luciferin luminescence; Potency, µM (highest dose often 32.7 µM), usual class: inhibitors; 1,300 compounds, 42% hits; AID 1963320; also: nearly all actives have a fitted effect of over 70% in size
# A number is an active result; - = inactive; ? = inconclusive; . = no result shown. Unless noted, calls follow the shape of the dose curve; as a rule, active = well fitted curve in the direction sought with a large enough effect; inconclusive = small, poorly fitted or top-dose-only effect, or another doubt; inactive = no such curve, though single readings can be large; an effect the other way counts as inactive or inconclusive.
SMILES,3T3 cytotox,hNpr1 antagonist,FLuc inh-1,HEK293 tox,FLuc SDR no ATP,FLuc SDR ATP,FLuc inh-2
COC(=O)N1CCN(C(=O)c2nc3cccnc3n(C3CC3)c2=O)CC1,-,.,.,-,.,.,.
COC(=O)C1CCN(c2csc3ccc(C)cc3c2=O)CC1,.,.,.,.,-,?,7.9µM
Cc1ccc(S(=O)(=O)N2CCC3(CC2)SCC(=O)N3Cc2ccco2)cc1,-,-,-,?,.,.,.
CN1CC(C(=O)N2CCC(c3ccccc3)CC2)NC1=O (stereo not drawn),-,.,.,-,.,.,.
Cc1noc(C)c1-c1cc2cc(CN(C)C)oc2c(NCc2cccc(F)c2)n1,?,-,-,?,.,.,.
O=C(NCc1ccc(F)cc1F)c1ccc2nnc(C3CCOCC3)n2c1,-,.,.,-,.,.,.
CN(C)CCNC(=O)c1nc2nc(-c3ccccc3)c(-c3cccnc3)cc2n1C,?,-,-,?,.,.,.
COc1ccc2[nH]c3c(c2c1)CCNC31CCN(C(=O)CC(C)C)CC1,-,-,-,?,.,.,.
O=C(NCCc1cccnc1)c1cccc2c1CCN2C(=O)Nc1ccc(F)cc1,-,11.2µM,0.398µM,44.7µM,-,0.351µM,0.221µM
Cc1cnc(C2CCN(C(=O)OC(C)(C)C)CC2)[nH]1,-,.,.,-,.,.,.
O=C(N[C@@H]1CN(Cc2ccc(Cl)c(F)c2)C[C@H]1CO)C1CCC1,-,-,-,?,.,.,.
O=C(N[C@@H]1CN(C(=O)Nc2ccc(OC(F)(F)F)cc2)CCC[C@H]1O)c1ccc(OCCN2CCOCC2)cc1,?,-,?,?,.,.,.
NCc1cccc(-c2cccnc2)c1,-,.,.,-,.,.,.
CCn1cc(-c2ccc(C)cc2)cc1C(=O)O,-,-,?,?,-,-,-
Cc1noc(C)c1-c1ccc2c(n1)CN(Cc1ccc(C(F)(F)F)cc1)C(=O)CO2,?,-,-,?,.,.,.
O=C(Nc1ccc(-c2nc3ccccc3s2)c(O)c1)c1ccc(Br)cc1,.,.,.,.,-,-,-
CCn1nccc1C(=O)N1CCC(N2C(=O)[C@H]3CN(Cc4ccccc4)C[C@H]3C2=O)CC1,-,.,.,-,.,.,.
Cn1ncc2c(C(=O)NCc3cccc(C(F)(F)F)c3)cc(-c3ccc(Cl)cc3Cl)nc21,?,.,.,-,.,.,.
Cc1cnc(CN(C)Cc2cn(-c3ccccc3)nn2)[nH]1,-,-,-,-,.,.,.
O=C(NCCc1ccccc1F)c1ccc2oc(-c3cccnc3)nc2c1,?,.,.,-,.,.,.
O=C(NC1CCCc2c1cnn2-c1ccccn1)c1cn[nH]c1-n1cnnn1 (stereo not drawn),-,-,-,-,.,.,.
Cc1ccc(S(=O)(=O)N2CCCN(C)c3ccccc32)cc1C,?,-,-,?,.,.,.
C=CCN1CC(C)(C)CN(S(=O)(=O)c2ccc(C)cc2)CC1=O,?,.,.,-,.,.,.
O=C(NCc1ccco1)c1cccc2c1CCN2C(=O)Nc1ccc(F)cc1,?,?,2.24µM,?,?,1.76µM,1.11µM
O=C(Cc1cccnc1)N1CCCC(CN2CCCC2)CC1 (stereo not drawn),-,.,.,-,.,.,.
SMILES,3T3 cytotox,hNpr1 antagonist,FLuc inh-1,HEK293 tox,FLuc SDR no ATP,FLuc SDR ATP,FLuc inh-2
O=C(NC[C@H]1COCc2nc3cc(F)ccc3n21)C1CC1,79.4µM,-,-,-,.,.,.
Cc1nc(-c2ccc(F)cc2)n(CC(=O)Nc2cc(C(F)(F)F)ccc2Cl)c(=O)c1CCO,?,-,-,32µM,.,.,.
CC(C)(O)CCc1ccc(C(=O)NCCSc2ccccn2)cc1,-,-,2.8µM,?,-,-,?
O=C(Nc1ccc(O)c(-c2nc3ccccc3s2)c1)c1cc2ccccc2o1,.,.,.,.,-,-,-
O=C(Nc1cccnc1)c1cc(-c2ccc(Cl)cc2)on1,.,.,.,.,-,-,?
Cc1ccc(C(=O)NCc2ccnc3[nH]ccc23)cc1,-,-,?,-,.,.,.
CC(=O)NC1(C)CCCN(Cc2ccc(Oc3ccccc3)cc2)C1 (stereo not drawn),?,-,?,?,.,.,.
COC(=O)N1CCC(N2C(=O)c3c(c(C)nn3-c3ccccc3)C2C(C)C)CC1 (stereo not drawn),-,.,.,?,.,.,.
COc1ccc(-c2c(C(=O)N3CCN(C)CC3)nc3sccn23)cc1,-,.,.,-,.,.,.
CCCc1ccc(OCc2ccc(C(=O)Nc3ccccc3C(=O)OC)o2)cc1,.,.,.,.,-,?,?
c1ccc(Nc2ncc(-c3ccccc3)o2)cc1,.,.,.,.,?,?,0.79µM
COc1ccc(-c2nnc(SC(C)C(=O)O)o2)cc1 (stereo not drawn),.,.,.,.,?,?,?
CCCCN(C)S(=O)(=O)c1ccc(C(=O)Nc2ccc(-c3nc4ccc(C)cc4s3)cc2)cc1,.,.,.,.,-,-,-
CC(C)C1=NOC2(CCN(C(=O)c3ccc4c(c3)OCO4)CC2)C1,-,-,-,-,.,.,.
CCc1noc(-c2nc(-c3ccccc3C)no2)n1,-,-,14µM,?,-,-,-
Cc1nc2c(c(-c3ccc(Cl)cc3)n1)CCN(C(=O)NC1CCCC1)CC2,?,.,.,-,.,.,.
COc1cccc(C(=O)NCCn2ccn3nc(-c4ccc(C)c(C)c4)cc3c2=O)c1OC,-,-,5.6µM,?,-,-,7.9µM
CSc1ccc(/C=C/c2nc3ccccc3n2S(=O)(=O)c2cccc(Cl)c2)cc1,.,.,.,.,2µM,?,0.56µM
COc1ncccc1-c1nc2cc(C(=O)Nc3ccc(F)cc3)ccc2o1,-,.,.,?,.,.,.
CCN1C(=O)CCN(C(=O)c2ccnn2CC)CC12CCOCC2,-,.,.,-,.,.,.
CN1c2cc(C(=O)Nc3ccc4c(c3)OCCO4)ccc2C(=O)N2CCCC21 (stereo not drawn),?,-,14µM,-,-,?,7.9µM
C=CCNC(=O)[C@@H]1Cc2cn(CC#CC)c3cccc(c23)[C@H](CC(C)C)N1,?,-,-,?,.,.,.
Cc1ccc(-c2noc([C@@H]3Cc4nc[nH]c4CN3C(=O)Nc3cccc(F)c3)n2)cc1,?,?,10µM,79.4µM,-,-,?
CN(Cc1csc(-c2ccccc2)n1)C(=O)c1ccc(-n2cnnn2)cc1,?,-,-,?,.,.,.
O=C(Nc1ccccc1C(=O)O)c1ccccc1,.,.,.,.,-,-,?
Cc1nc2cccnc2n1CC1CCCN(S(=O)(=O)Cc2ccc(Cl)cc2)C1 (stereo not drawn),?,?,-,31.6µM,.,.,.
